TRHR agonist – agonists of human TRH receptor; P34981; TRHR cells, calcium flux fluo-8, FDSS agonist mode; activation, % at 2 µM; actives 0.18% (n = 360,000)
Target sequence (P34981 whole entry, looked up): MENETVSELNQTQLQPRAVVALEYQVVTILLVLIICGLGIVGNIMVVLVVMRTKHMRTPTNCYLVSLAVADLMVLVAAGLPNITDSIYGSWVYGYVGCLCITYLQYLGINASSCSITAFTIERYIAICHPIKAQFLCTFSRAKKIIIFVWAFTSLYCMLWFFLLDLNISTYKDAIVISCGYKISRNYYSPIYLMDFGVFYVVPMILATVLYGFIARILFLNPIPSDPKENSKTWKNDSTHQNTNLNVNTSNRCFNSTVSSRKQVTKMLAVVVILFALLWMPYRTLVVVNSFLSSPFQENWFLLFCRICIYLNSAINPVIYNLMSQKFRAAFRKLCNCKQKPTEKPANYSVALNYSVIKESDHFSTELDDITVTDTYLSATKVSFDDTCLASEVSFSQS
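TRHR-expressing cells loaded with fluo-8 calcium dye; 23 nL library compound pin-transferred, kinetic FDSS fluorescence (Ex 480/Em 530) recorded about 180 s for agonist-induced calcium release, before a 10 nM TRH EC20 addition for potentiator mode.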
D1 antag – antagonists of human D1 dopamine receptor. P21728. HEK293 TREx D1 cells, calcium flux, dopamine EC80; hits give low values. activity change, negative = inhibition, % at 10 µM. actives 3.2% (n = 360,000); in the data active = activity change below about -30%
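Inducible Hek293 Trex D1 cells (tetracycline, overnight, 30 C). Calcium dye 30–90 min RT. Antagonist mode: EC80 dopamine added after 180 s compound read.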
D1 agonist – human D1 receptor agonism; P21728; HEK293 T-REx D1 cells, calcium flux, agonist mode; activation, % at 2 µM; actives 1% (n = 360,000); AID 504660
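Inducible HEK293 T-REx D1 cells, force-coupled to calcium signalling, were plated at 4000 cells/well with tetracycline and held overnight at 30 C. After no-wash calcium dye loading, compound-evoked calcium rise over 180 s flagged agonists.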
D1 potentiator – potentiators of human D1 dopamine receptor; HEK293 TREx D1 cells, calcium flux, dopamine EC20 potentiation; potentiation, % at 10 µM; actives 0.036% (n = 360,000); in the data active = potentiation above about 30%
TRHR enhancer – allosteric enhancers of human TRH receptor | P34981 | TRHR cells, fluo-8 calcium fluorescence, EC20 TRH enhancement | enhancement, % at 2 µM | actives 0.66% (n = 360,000); in the data active = enhancement above about 30%
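Enhancer read-out: after compound pinning and an initial kinetic agonist-mode read, an EC20 of TRH (10 nM final) was injected and fluo-8 calcium signal (Ex 480/Em 530) followed at 1 s/cycle for 100 cycles in TRHR-expressing cells.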
A number is an active result; - = inactive; . = not tested or not shown. The list is not random: actives were taken first. Their share in the collection is about 4.7%. Cut-off read from the data, not from the text of the source, unless noted: active = activation above about 30%; inactive = the rest.

SMILES | TRHR agonist | D1 antag | D1 agonist | D1 potentiator | TRHR enhancer
Cc1ccccc1CNC(=O)Cn1nc(C)c2nn(-c3ccc(Cl)cc3)c(C)c2c1=O | - | - | - | - | -
Cc1ccccc1C(=O)Nc1sc2c(c1C(=O)N1CCCCC1)CCC(C(C)(C)C)C2 (centres undefined) | - | - | - | - | -
COc1cccc(NC(=O)Cc2c(O)c3ccccc3[nH]c2=O)c1 | - | - | - | - | 30.6
O=[N+]([O-])c1nn(-c2ccc(Cl)cc2)n(O)c1=NCc1ccncc1 | - | -42 | - | - | -
COC(=O)c1nc(NC2=NCCCCC2)n[nH]1 | - | -36 | - | - | -
CCCCN(CC)CCNC(=O)CN1C(=O)COc2ccc(S(=O)(=O)N3CCOCC3)cc21 | - | - | - | - | -
S=C(Nc1ccccc1)N1CCN(C/C=C/c2ccccc2)CC1 | - | - | - | - | -
COc1ccc(CCNC(=O)C2CCN(S(=O)(=O)c3ccc(C)cc3)CC2)cc1 | - | -35 | - | - | -
CC1CCN(c2ccc(-c3cccc(NS(=O)(=O)c4cccs4)c3)nn2)CC1 | - | - | - | - | -
COC(=O)c1cc(NC(=O)Cn2nc(-c3ccc(C)c(C)c3)ccc2=O)cc(C(=O)OC)c1 | - | - | - | - | -
COCCOC(=O)c1c(C)oc2ccc(NS(=O)(=O)c3ccc(C)cc3)cc12 | - | - | - | - | -
CCOC(=O)CSc1nnc(-c2c[nH]c3ccccc23)n1CC | - | - | - | . | -
CN1Cc2c(N3CCOCC3)nc3sc(C#N)c(N)c3c2CC1(C)C | - | - | - | - | -
O=C(Cn1c(=O)n(-c2ccc(Cl)cc2)c(=O)c2oc3ccccc3c21)Nc1ccccc1 | - | - | - | - | -
COc1ccccc1CCNC(=O)C1(c2cccs2)CCOCC1 | - | . | - | - | -
COC(=O)[C@@H](Cc1ccc(O)cc1)NC(=O)[C@H]1CCC(=O)N1C(=O)OCc1ccccc1 | - | - | - | - | -
CCOC(=O)c1ccc(NC(=O)CCn2c(=O)c3cccn3c3ccccc32)cc1 | - | - | 86 | - | -
C=C(C(=O)Nc1ccccc1)c1ccc(C)cc1 | - | -49 | - | - | -
COC(=O)c1ccccc1NC(=O)Cn1cnc([N+](=O)[O-])c1 | - | -89 | - | - | -
C=CCn1cc(CN2CCC(C(=O)Nc3cccc(-c4cccc(Cl)c4)c3)CC2)c(C)n1 | - | -35 | - | - | -
O=C(O)CCCC(=O)N1CCN(c2ncccn2)CC1 | - | -36 | - | - | -
O=C(Nc1cc2c3c(c1)CC(=O)N3CCC2)c1ccco1 | - | - | - | - | -
CC(C)NC(=O)CSc1nnc(-c2ccco2)n1N | - | -67 | - | - | -
CCOc1ccc(NC(=O)CSc2nnc(C3CC3)n2C2CC2)cc1 | - | - | - | - | -
NC(=O)c1ccc(NC(=O)CNCc2ccccc2Cl)cc1 | - | - | - | - | -
SMILES | TRHR agonist | D1 antag | D1 agonist | D1 potentiator | TRHR enhancer
O=C(NCCOc1ccccc1F)C1CCC(=O)N(CCc2cccc(F)c2)C1 (centres undefined) | - | - | - | - | -
O=C(COc1ccc(F)cc1)Nc1ccc(-n2cnnn2)cc1 | - | -36 | - | - | -
COc1ccc(CCN2C(=O)N(c3ccc(F)cc3)C(=O)C2CC(=O)Nc2ccc(OC)cc2)cc1 (centres undefined) | - | - | - | - | -
COc1ccc(-n2c(=O)c3c4c(sc3n(CC(=O)N3CCCCC3C)c2=O)CCC4)c(OC)c1 (centres undefined) | - | -71 | - | - | -
CC(=O)c1cccc(NC(=O)c2nc(-c3ccccc3)n(-c3cccc(Cl)c3)n2)c1 | - | - | - | - | -
Cn1cc(CN2CCC(C(=O)Nc3cccc(-c4cscn4)c3)CC2)cn1 | - | -49 | - | - | -
c1ccc(Oc2ccc(-c3ccnc4nc(N5CCOCC5)nn34)cc2)cc1 | - | - | - | - | 33.4
CC(=O)Nc1ccc(SCc2c(C)noc2C)cc1 | - | - | - | - | -
COc1ccc(C2CC(O)(c3ccccc3)Oc3cc(OC)c(OC)c(OC)c32)cc1 (centres undefined) | - | -36 | - | - | -
COc1ccc(-n2ccnc2SCC(=O)Nc2ccccc2)cc1 | - | - | - | - | -
NC(=O)OCC(COC(N)=O)c1ccccc1 | - | -39.0 | - | - | -
